Assay results from PubChem BioAssay (NCATS).
Inconclusive results are not listed. Active and inactive are the calls of the source. Calls come from the whole dose curve; as a rule, active = well fitted curve in the direction sought with a large enough effect; inconclusive = small, poorly fitted or top-dose-only effect, or another doubt; inactive = no such curve, though single readings can be large; an effect the other way counts as inactive or inconclusive.

tested on: not listed separately; experiment: qHTS to identify inhibitors of the type 1 interferon - major histocompatibility complex class I in skeletal muscle: primary screen against the NCATS Pharmaceutical Collection (AID 1347407); conditions: human skeletal muscle cells, IFN-b-induced MHC-I HiBiT luminescence, 24 h; series mostly up to 45.9 µM; activity change, negative = inhibition: at the top concentration;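 note: luminescence of HiBiT knocked into endogenous HLA-B as interferon-induced MHC class I level; % is set by controls: 0 for no effect and ±100 for the full control effect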
Method in brief: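 Luminescence from HiBiT-tagged endogenous HLA-B*08:01 served as the read-out of IFN-beta-induced MHC class I in CRISPR-engineered C25cl48 myoblasts. Cells received 4 ng/ml IFN-beta plus compound (high final 46 uM, […]) for 24 h.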

Row | Structure (SMILES) | activity change, negative = inhibition
1 | O=C1OC2(c3ccccc31)c1cc(Br)c(O)c(Br)c1Oc1c2cc(Br)c(O)c1Br | -15.8% (inactive)
2 | CC(=O)Nc1ccc(S(=O)(=O)Nc2ccc([N+](=O)[O-])cc2)cc1 | -3.27% (inactive)
3 | CC(=O)Nc1ncc([N+](=O)[O-])s1 | 0.731% (inactive)
4 | COc1cc(N)c(Cl)cc1C(=O)NC1CCN(Cc2ccccc2)CC1 | -3.26% (inactive)
5 | N#C/C(=C1\SCC(c2ccccc2Cl)S1)n1ccnc1 (stereo unspecified) | 13.9% (inactive)
6 | NC(=O)c1ccccc1O | -2.24% (inactive)
7 | CCC(Cc1c(I)cc(I)c(N)c1I)C(=O)O (stereo unspecified) | 0.0194% (inactive)
8 | O=C(Nc1ccc([N+](=O)[O-])cc1)Nc1ccc([N+](=O)[O-])cc1 | -3.05% (inactive)
9 | OCc1ccccn1 | -3.19% (inactive)
10 | CN(Cc1ccc(C(C)(C)C)cc1)Cc1cccc2ccccc12 | -5.07% (inactive)
11 | NS(=O)(=O)c1cc2c(cc1Cl)NC(CC1CCCC1)NS2(=O)=O (stereo unspecified) | -4.54% (inactive)

target: Protein phosphatase 1D (Homo sapiens) (UniProt O15297); experiment: RapidFire Mass Spectrometry qHTS Assay for Modulators of WT P53-Induced Phosphatase 1 (WIP1) (AID 1347424); conditions: WIP1 dephosphorylation of phosphopeptide, RapidFire MS; series mostly up to 63 µM; activity change, negative = inhibition: at the top concentration; note: potency is the fitted concentration of half-maximal effect;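 for activity change, negative = inhibition: plate controls were DMSO wells for no effect and GSK830371 inhibitor control at 10 µM for full effect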
Sequence (O15297 whole entry, looked up): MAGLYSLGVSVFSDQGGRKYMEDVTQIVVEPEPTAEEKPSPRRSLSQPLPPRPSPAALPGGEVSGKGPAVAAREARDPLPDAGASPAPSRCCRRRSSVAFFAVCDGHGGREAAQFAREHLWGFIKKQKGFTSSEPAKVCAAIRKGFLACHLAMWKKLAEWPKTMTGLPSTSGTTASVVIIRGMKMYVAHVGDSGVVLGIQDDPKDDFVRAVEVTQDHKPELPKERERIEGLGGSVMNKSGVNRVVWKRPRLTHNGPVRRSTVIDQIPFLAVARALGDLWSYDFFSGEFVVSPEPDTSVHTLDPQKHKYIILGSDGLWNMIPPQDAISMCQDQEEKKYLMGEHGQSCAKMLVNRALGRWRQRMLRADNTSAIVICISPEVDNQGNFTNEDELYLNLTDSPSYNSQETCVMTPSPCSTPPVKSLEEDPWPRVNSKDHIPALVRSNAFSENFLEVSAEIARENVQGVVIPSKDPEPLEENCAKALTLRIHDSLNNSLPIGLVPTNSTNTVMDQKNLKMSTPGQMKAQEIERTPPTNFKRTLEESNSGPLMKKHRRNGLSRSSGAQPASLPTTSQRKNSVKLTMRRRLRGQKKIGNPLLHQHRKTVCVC
Method in brief: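 RapidFire MS readout of dephosphorylated VEPPL-S-QETFS product, with 1 uM isotope-labelled peptide standard. Reaction: 10 nM WIP1, 2 uM phosphopeptide substrate, 5 min, room temperature, after 1 h compound preincubation; stopped with 0.5% formic acid.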

Row | Structure (SMILES) | activity change, negative = inhibition | Potency
12 | CCCCCN=C(N)N/N=C/c1c[nH]c2ccc(OC)cc12 | 73.3% (inactive) | 
13 | CC1=C(C(=O)O)N2C(=O)[C@@H](NC(=O)[C@H](N)c3ccccc3)[C@H]2SC1 | 3.44% (inactive) | 
14 | CNCCCCOc1ccccc1Cc1ccccc1 | 34.1% (inactive) | 
15 | NCCNc1cccc2ccccc12 | 3.31% (inactive) | 
16 | Oc1ccc(Cl)cc1Cc1cc(Cl)ccc1O |  | 22.4 µM (active)
17 | CCN(CC)CCOc1ccccc1C(=O)CCc1ccccc1 | 10.7% (inactive) | 
18 | CCCN(CCc1cccs1)[C@H]1CCc2c(O)cccc2C1 | 15.9% (inactive) | 
19 | CC(=O)O[C@]1(C(C)=O)CC[C@H]2[C@@H]3C=C(Cl)C4=CC(=O)CC[C@]4(C)[C@H]3CC[C@@]21C | -6.06% (inactive) | 
20 | CCCCCCCCCCCCCC[N+](C)(C)Cc1ccccc1 | 53.9% (inactive) | 
21 | O=C1C(CCS(=O)c2ccccc2)C(=O)N(c2ccccc2)N1c1ccccc1 (stereo unspecified) | -18.7% (inactive) | 
22 | CCCCC(CC)COC(=O)/C=C/c1ccc(OC)cc1 (stereo unspecified) | 28.4% (inactive) | 
23 | O=C1c2cccc3c2[C@H](CCC3)CN1[C@@H]1CN2CCC1CC2 | -9.13% (inactive) | 
24 | O=C(O)CCNC(=O)c1ccccc1 | -1.49% (inactive) | 
25 | CC(=O)OCC(=O)[C@H]1CC[C@H]2[C@@H]3CCC4=CC(=O)CC[C@]4(C)[C@H]3CC[C@]12C | 7.5% (inactive) | 
26 | C=C[C@H]1CN2CC[C@H]1C[C@@H]2[C@@H](O)c1ccnc2ccc(OC)cc12 | 1.01% (inactive) | 
27 | CCc1oc2ccccc2c1C(=O)c1cc(I)c(O)c(I)c1 |  | 3.55 µM (active)
28 | CCN1CCN(C(=O)N[C@@H](C(=O)N[C@@H]2C(=O)N3C(C(=O)O)=C(CSc4nnnn4C)CS[C@H]23)c2ccc(O)cc2)C(=O)C1=O | -10.9% (inactive) | 

target: Protein phosphatase 1D (Homo sapiens) (UniProt O15297); experiment: Rhodamine-PBP qHTS Assay for Modulators of WT P53-Induced Phosphatase 1 (WIP1) (AID 1347425); conditions: recombinant WIP1, Rhodamine-PBP phosphate fluorescence, real-time; series mostly up to 57.5 µM; activity change, negative = inhibition: at the top concentration; note: % of control where 0% means no effect
Method in brief: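 The read-out is the change in Rhodamine-PBP fluorescence (f1 - f0, ex 525/em 598 nm) as Pi is released, read each minute for 11 min. Final reaction: 5 nM WIP1, 10 uM phosphopeptide VEPPL-pS-QETFS, 10 uM Rh-PBP, 50 mM Tris-HCl pH 7.5, 30 mM MgCl2. Compound was preincubated with enzyme for 1 hour at room temperature.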

Row | Structure (SMILES) | activity change, negative = inhibition
29 | CCCCCN=C(N)N/N=C/c1c[nH]c2ccc(OC)cc12 | 10% (inactive)
30 | C#C[C@]1(O)CC[C@H]2[C@@H]3CCC4=Cc5oncc5C[C@]4(C)[C@H]3CC[C@@]21C | -25.6% (inactive)
31 | CC(=O)Nc1ccc(S(=O)(=O)Nc2ccc([N+](=O)[O-])cc2)cc1 | 0.323% (inactive)
32 | CC1=C(C(=O)O)N2C(=O)[C@@H](NC(=O)[C@H](N)c3ccccc3)[C@H]2SC1 | -10.8% (inactive)
33 | CNCCCCOc1ccccc1Cc1ccccc1 | 25.7% (inactive)
34 | NCCNc1cccc2ccccc12 | 9.66% (inactive)
35 | CC(=O)Nc1ncc([N+](=O)[O-])s1 | -19.8% (inactive)
36 | CCN(CC)CCOc1ccccc1C(=O)CCc1ccccc1 | 4.41% (inactive)
37 | CCCN(CCc1cccs1)[C@H]1CCc2c(O)cccc2C1 | 7.79% (inactive)
38 | CC(=O)O[C@]1(C(C)=O)CC[C@H]2[C@@H]3C=C(Cl)C4=CC(=O)CC[C@]4(C)[C@H]3CC[C@@]21C | -4.09% (inactive)
39 | COc1cc(N)c(Cl)cc1C(=O)NC1CCN(Cc2ccccc2)CC1 | 9.81% (inactive)
40 | CCCCCCCCCCCCCC[N+](C)(C)Cc1ccccc1 | 14.5% (inactive)
41 | N#C/C(=C1\SCC(c2ccccc2Cl)S1)n1ccnc1 (stereo unspecified) | -5.78% (inactive)
42 | NC(=O)c1ccccc1O | 10.8% (inactive)
43 | Cc1c(-c2ccccc2)oc2c(C(=O)OCCN3CCCCC3)cccc2c1=O | -12.9% (inactive)
44 | CCN(CC)CCNc1ccc(CO)c2sc3ccccc3c(=O)c12 | -4.25% (inactive)
45 | CCCCC(CC)COC(=O)/C=C/c1ccc(OC)cc1 (stereo unspecified) | -1.04% (inactive)
46 | O=C(Nc1ccc([N+](=O)[O-])cc1)Nc1ccc([N+](=O)[O-])cc1 | -7.34% (inactive)
47 | CN1CCN(C2=Nc3cc(F)ccc3Cc3ccccc32)CC1 | -8.36% (inactive)
48 | O=C1c2cccc3c2[C@H](CCC3)CN1[C@@H]1CN2CCC1CC2 | -2.16% (inactive)
49 | O=C(O)CCNC(=O)c1ccccc1 | 5.02% (inactive)
50 | OCc1ccccn1 | -16.4% (inactive)
51 | CC(=O)OCC(=O)[C@H]1CC[C@H]2[C@@H]3CCC4=CC(=O)CC[C@]4(C)[C@H]3CC[C@]12C | -1.62% (inactive)
52 | C=C[C@H]1CN2CC[C@H]1C[C@@H]2[C@@H](O)c1ccnc2ccc(OC)cc12 | 7.11% (inactive)
53 | C#C[C@]1(OC(C)=O)CC[C@H]2[C@@H]3CCC4=C/C(=N/O)CC[C@@H]4[C@H]3CC[C@@]21CC | -26.7% (inactive)
54 | CCN(CC)CCOc1ccc2c(c1)C(=O)c1cc(OCCN(CC)CC)ccc1-2 | -3.94% (inactive)
55 | CN(Cc1ccc(C(C)(C)C)cc1)Cc1cccc2ccccc12 | 7.03% (inactive)
56 | CCN1CCN(C(=O)N[C@@H](C(=O)N[C@@H]2C(=O)N3C(C(=O)O)=C(CSc4nnnn4C)CS[C@H]23)c2ccc(O)cc2)C(=O)C1=O | 6.86% (inactive)
